Assay results published in PubChem BioAssay AID449762 (Southern Research Specialized Biocontainment Screening …, 2010).
Among all 330,000 compounds or so, about 1,900 (0.58%) were called active. Roughly 4% stayed inconclusive and do not appear here. Not all results are given here. Measured potencies and affinities stand elsewhere. Unmarked numbers belong to inactive results. Rule as the data show it: inconclusive = inhibition above about 70% without an active follow-up result; inactive = below that.

assay: M. tuberculosis growth inhibition, HTS (AID 449762);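 also: bacterial growth assessed after seven days of incubation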; conditions: M. tuberculosis H37Rv growth inhibition, 7H9 media; at 25 µM; stronger effect = higher value

Row | Compound | inhibition
1 | COc1ccc(N2CCN(CCNC(=O)c3ccc(NC(=O)C4CCCO4)cc3)CC2)cc1 (stereo not given) | -2.8%
2 | CC1CCN(C2=NC(=O)/C(=C/c3cn[nH]c3-c3ccccc3)S2)CC1 | 12.8%
3 | O=C1N=C(N2CCCC2)S/C1=C\c1cn[nH]c1-c1ccccc1 | -6.16%
4 | CCOC(=O)c1[nH]c2c(c1-c1ccccc1)C(=O)CC(c1ccccc1)C2 (stereo not given) | 3.2%
5 | Nc1nc2ccccc2n1CCN1CCCC1 | -1.87%
6 | CC(C)(C)c1ccc(C(=O)O)c(C(=O)c2ccccc2)c1 | -4.75%
7 | Brc1cnc2nc(SC/C=C/c3ccccc3)[nH]c2c1 | -5.71%
8 | COc1cccc(C(=O)NCC2CCN(c3ccc(S(=O)(=O)N4CCOCC4)cc3)CC2)c1 | -13.8%
9 | COc1ccccc1C(=O)NCC1CCN(c2ccc(S(=O)(=O)N3CCOCC3)cc2)CC1 | 2.24%
10 | CC(=O)NS(=O)(=O)c1ccc(NS(=O)(=O)c2ccccc2[N+](=O)[O-])cc1 | 3.53%
11 | CCN(CC)CCCC(C)NC(=O)c1ccc(C(F)(F)F)cc1 (stereo not given) | -7.51%
12 | CCCCNC(=O)CN(c1cc(C(F)(F)F)ccc1Cl)S(C)(=O)=O | -6.63%
13 | O=C(CCN1CCCC1)Nc1ccccc1 | 22.9%
14 | Cc1ccc(C)c(N2CCN(C(=S)Nc3ccc4nc(N5CCOCC5)cc(C)c4c3)CC2)c1 | -4.9%
15 | Cc1cc(N2CCN(C)CC2)nc2ccc(NC(=S)N3CCCCCC3)cc12 | 3.75%
16 | CCN(CCCNC(=O)CNC(=O)c1nn(-c2ccc(OC)cc2)c(=O)c2ccccc12)c1cccc(C)c1 | 8.46%
17 | Cc1cc2c(cc1C)CSC(c1ccc3ccccc3c1O)SC2 | -4.57%
18 | Cc1cc2c(cc1C)CSC(c1ccccc1O)SC2 | 13.6%
19 | CCOc1ccc2oc(=O)cc(CN3CCN(C(=O)c4ccco4)CC3)c2c1 | 4.6%
20 | Cn1c(N)c(C(=O)COC(=O)c2ccco2)c(=O)n(C)c1=O | 1.11%
21 | Cc1ccc[n+](CC(=O)/C=C2\N(C)c3ccccc3C2(C)C)c1 | -2.49%
22 | Cn1c(N)c(C(=O)COC(=O)c2ccc(Br)o2)c(=O)n(C)c1=O | 1.58%
23 | CN1/C(=C\C(=O)COC(=O)c2ccc(O)cc2)C(C)(C)c2ccccc21 | -3.13%

Row | Compound | inhibition
24 | CN1/C(=C\C(=O)C[n+]2cccc(C(N)=O)c2)C(C)(C)c2ccccc21 | 0.09%
25 | CN1/C(=C\C(=O)COC(=O)c2ccco2)C(C)(C)c2ccccc21 | 0.58%
26 | COc1ccc(Cl)cc1NC(=O)CSc1nnc(-c2ccco2)o1 | -2.66%
27 | O=C(OCC(=O)N1CCCCC1)c1c[nH]c(=O)[nH]c1=O | -1.77%
28 | COc1ccccc1C(=O)NC(CCSC)C(=O)NNC(=O)c1ccccc1O (stereo not given) | -6.8%
29 | CC(C)(C)C(=O)O/N=C(\N)c1ccc(Oc2cc(Cl)cc(Cl)c2)c([N+](=O)[O-])c1 | 0.8%
30 | CCCCN1CC(O)=C(c2nc3ccccc3[nH]2)C1=N | -10.6%
31 | COc1ccc(NC(=O)N(C)C[C@H]2Oc3ccc(NC(=O)Cc4ccccc4)cc3C(=O)N([C@H](C)CO)C[C@@H]2C)cc1 | -4.97%
32 | COc1ccc(C(=O)NCC(c2ccc3c(c2)OCO3)N2CCN(c3ccc(OC)cc3)CC2)cc1 (stereo not given) | 7.52%
33 | O=C(COc1ncnc2cc([N+](=O)[O-])ccc12)NC1CCCCC1 | -3.77%
34 | CCOC(=O)c1ccc(NC(=O)CSc2nc(C)nc3c2c(=O)n(C)c(=O)n3C)cc1 | -9.19%
35 | CCCC/C(=N/O)c1c(C)[nH]c2ccccc12 | -0.42%
36 | CCc1sc2nc(SCC(=O)Nc3cc(C)on3)n(-c3cccc(OC)c3)c(=O)c2c1C | -0.05%
37 | COc1ccc2c(c1)CCc1c(C(=O)Nc3c(C)nn(Cc4ccccc4)c3C)noc1-2 | 0.29%
38 | Cc1c(NC(=O)c2noc3c2CCc2ccccc2-3)c(=O)n(-c2ccccc2)n1C | 43%
39 | CC(C)(C)c1nnc(NC(=O)CCS(=O)(=O)Cc2ccccc2)s1 | -8.95%
40 | O=C(Cc1ccc(Br)cc1)NC1CCSC1=O (stereo not given) | -3.33%
41 | O=C(c1cccs1)N1CCN(c2cccc(Cl)c2)CC1 | 0.26%
42 | O=C(Cn1ccsc1=NC(=O)C(F)(F)F)c1ccccc1 | -3.48%
43 | CC(=O)NC12CC3CC(C1)CC(C(=O)Nc1nc4ccc(S(C)(=O)=O)cc4s1)(C3)C2 | -8.67%
44 | CC(=O)NC12CC3CC(C1)CC(C(=O)Nc1nccs1)(C3)C2 | -0.32%
45 | Cn1c(O)c(C2=c3ccccc3=NC2=O)[nH]c1=S | 37%
46 | Cc1ccc2c(c1)c(C1=NC(=S)NC1=O)c(O)n2C | -2.95%

Row | Compound | inhibition
47 | C/C(=N\NC(=O)c1ccc(Cn2cc([N+](=O)[O-])cn2)o1)c1cccc(NC(=O)c2cccnc2)c1 | -0.38%
48 | Clc1cccc(C2Nc3cccc4cccc(c34)N2)c1 | 11.6%
49 | O=C(c1ccccc1)c1ccc(OCCCN2CCCC2)cc1 | -9.38%
50 | O=C(c1ccccc1)c1ccc(OCCCCN2CCCCC2)cc1 | 3.79%
51 | Cc1nc(Nc2ccccc2)sc1C(=O)Nc1ccccc1 | 7.98%
52 | Cc1nc(Nc2c(Cl)cccc2Cl)sc1C(=O)Nc1ccccc1 | 12%
53 | CC(NC(=O)/C(C#N)=C/c1cccs1)c1ccccc1 (stereo not given) | -1.56%
54 | Clc1ccc2c(c1)C(c1ccccc1Cl)=NCc1nnc(Br)n1-2 | 6.91%
55 | CCOCCN1CCN(c2nnc3n2-c2ccc(Cl)cc2C(c2ccccc2Cl)=NC3)CC1 | 4.83%
56 | Cn1c(=O)c2c(nc(SCCN3CCOCC3)n2C)n(C)c1=O | 1%
57 | O=C(CCc1ccc(Oc2cc([N+](=O)[O-])cc([N+](=O)[O-])c2)cc1)NC1CCCC1 | 30.8%
58 | O=C(c1ccc(Oc2ccc([N+](=O)[O-])cc2)cc1)N1CCCCCC1 | 20.3%
59 | Cc1cc(C)nc(OC(C(=O)O)C(OCC(C)C)(c2ccccc2)c2ccccc2)n1 (stereo not given) | -3.41%
60 | Cc1cccc(C(=O)NC2CC(C)(C)NC(C)(C)C2)c1 | -6.34%
61 | Cc1ccc(S(=O)(=O)/N=C2/NC(=O)/C(=C/c3ccc(Br)o3)S2)cc1 | -2.8%
62 | COC(=O)c1ccc(CSc2nnc(CNC(=O)c3ccccc3F)o2)o1 | 4.26%
63 | CCc1c(C2(O)CCCCC2)[nH]c2ccc(C#N)cc12 | 5.4%
64 | Cc1c(C2(O)CCCCC2)[nH]c2cc(C(F)(F)F)ccc12 | 15.3%
65 | Cc1nn(S(=O)(=O)c2ccc(C(C)C)cc2)c(C)c1S(=O)(=O)N1CCOCC1 | -4.31%
66 | Cc1nn(CC(=O)NCCCN2C(C)CCCC2C)c(=O)c2cc3occc3n12 (stereo not given) | 5.96%
67 | CCCc1nc([N+](=O)[O-])c(S(=O)(=O)c2ccccc2)n1CC(C)C | 10%
68 | CCCn1c(CC)nc([N+](=O)[O-])c1Sc1ccc(C)cc1 | -12%
69 | Cc1ccc(NC(=O)CN(C)C(=O)/C=C/c2ccc3c(c2)OCO3)cc1 | 6.72%

Row | Compound | inhibition
70 | CN(CC(=O)Nc1ccc(OC(F)(F)F)cc1)C(=O)/C=C/c1ccco1 | 5.57%
71 | CCCCc1c(O)nc(SCC(=O)N2CCCCC2)[nH]c1=O | 17.7%
72 | COc1ccc(-c2nnc(SCC(=O)NC3CCCC3)n2C)cc1 | -3.82%
73 | Cc1ccc(C(=O)/C=C/c2ccccc2)o1 | 4.37%
74 | Cc1ccc(C(=O)/C=C/c2ccc3c(c2)OCO3)o1 | 1.84%
75 | CC1CCCCN1S(=O)(=O)c1cccc2nonc12 (stereo not given) | -1.08%
76 | Cc1nn(Cc2ccccc2Cl)c2sc(C(=O)NC(C)(C)C)cc12 | 30.5%
77 | CCC(CC)NC(=O)c1cc2c(C)nn(Cc3ccccc3Cl)c2s1 | -1.27%
78 | CCCCNC(=O)CCNC(=O)c1ccc(C(C)(C)C)cc1 | -8.34%
79 | CCCNC(=O)CCNC(=O)c1ccc(C(C)(C)C)cc1 | -4.92%
80 | O=C(CSc1nnc(-c2c[nH]c3ccccc23)o1)N(Cc1ccccc1)c1ccc(F)cc1 | -6.56%
81 | Cc1nc(SCc2nc3ccccc3[nH]2)c2oc3ccc(Br)cc3c2n1 | 18%
82 | Cc1ccccc1CN1C(=O)[C@H]2Cc3c([nH]c4ccccc34)C(C)(C)N2C1=O | -6.56%
83 | Cc1ccccc1CN1C(=O)[C@@H]2Cc3c([nH]c4ccccc34)C(C)(C)N2C1=O | 8.29%
84 | C/C=C(\C)C(=O)NCCN1C2=NC[C@H](C)N2C[C@@H]1Cc1ccc(OC)cc1 | 0.12%
85 | COc1ccc(-c2cc(C3CCN(c4ccc(C(C)=O)cc4[N+](=O)[O-])CC3)[nH]n2)cc1 | 2.56%
86 | COc1ccc(OC)c(-c2cc(C3CCN(c4cc(Cl)nc(N)n4)CC3)[nH]n2)c1 | -10.8%
87 | CC(=O)c1ccc(N2CCC(c3cc(-c4ccc(Cl)cc4)n[nH]3)CC2)c([N+](=O)[O-])c1 | -1.54%
88 | Nc1nc(Cl)cc(N2CCC(c3cc(-c4ccc(Cl)cc4)n[nH]3)CC2)n1 | 4.43%
89 | Cc1cc(OCC(=O)NCc2ccccn2)c2c(C)c(Cc3ccccc3)c(=O)oc2c1 | 3.29%
90 | O=C(CN(Cc1cccs1)C(=O)CN1C(=O)COc2ccccc21)NCc1ccco1 | -10.2%
